Common to all, as to assay: qHTS profiling for inhibitors of Plasmodium falciparum proliferation (AID 504749); further: nearly all actives have a fitted effect of over 60% in size
Holding throughout (conditions): P. falciparum in erythrocytes, SYBR Green DNA, 72 h; series mostly up to 28.7 µM
A general note: In qHTS, concentration-response curves come from the screen itself.

In one experiment the test system is CP269. The gist of the method: (§1)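 P. falciparum-infected erythrocytes (0.3% parasitemia, 2.5% hematocrit) incubated with compound 72 h at 37 C, 5% CO2. Parasite DNA detected by SYBR Green after lysis, overnight at room temperature; normalised to 0.29 uM artemisinin and DMSO.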
A further experiment deals with CP291. The gist of the method: as §1
Another experiment deals with CP297. The method, boiled down:
as §1

In the next experiment the test system is CP305. The gist of the method: as §1
In another experiment the test system is CP315. The gist of the method:
as §1

The next experiment deals with CP325. The gist of the method: as §1
A further experiment relates to CP329. The method, boiled down:
as §1

For another experiment, the system named is DFO2036. The method, boiled down:
as §1

The subject of the next experiment is DIV17. The gist of the method:
as §1

For a further experiment, the system named is DIV30. The gist of the method: as §1
The next experiment relates to ECU. The method, boiled down:
as §1

The next experiment relates to FAB9. The method, boiled down:
as §1

A further experiment concerns JCK. The method, boiled down:
as §1

The test system of the next experiment is CP286. The method, boiled down: as §1
In a further experiment the test system is CP335. The gist of the method: as §1
Another experiment concerns Dd2. The gist of the method:
as §1

The next experiment concerns GB4. The method, boiled down: as §1
For another experiment, the system named is HB3. The method, boiled down: as §1
The subject of another experiment is ICS. The gist of the method:
as §1

Another experiment has as its system DIV14. The gist of the method:
as §1

Records with an inconclusive call do not appear. The source made the active and inactive calls. The call rests on the fitted dose curve; in most records, active means well fitted inhibition curve with a large enough effect; inconclusive means small, poorly fitted or top-dose-only effect; inactive means flat fitted curve, though single readings scatter.
Potency means the concentration at half of the fitted maximal effect.

Take `CN(Cc1cc(Br)cc(Br)c1N)C1CCCCC1`: the Potency entry in the experiment with CP269, with CP291, with CP297, with CP305, in the experiment with CP315 and in the experiment with CP325 was “inactive” in each case. For the same compound, the Potency entry with CP329, with DFO2036, with DIV17, in the experiment on DIV30, in the experiment on ECU and in the experiment on FAB9 was “inactive” throughout. The Potency entry in the experiment with JCK is “inactive”.

`O=c1oc2c(O)c(O)cc3c(=O)oc4c(O)c(O)cc1c4c23`: the Potency was 0.757 µM (active) in the experiment on CP269; 1 µM (active) with CP286; 1.51 µM (active) with CP297; 0.849 µM (active) in the experiment on CP335; 2 µM (active) with Dd2; 0.849 µM (active) in the experiment with GB4. In addition, the Potency is 2 µM (active) in the experiment on HB3 and 0.891 µM (active) in the experiment on ICS. Also, the Potency result with CP325, with CP329 and in the experiment on JCK was “inactive” in each case.

As for `COc1cc([C@@H]2c3cc4c(cc3[C@H](O)[C@H]3COC(=O)[C@H]23)OCO4)cc(OC)c1OC`, the Potency in the experiment on CP269 is 4.26 µM (active); in the experiment with CP286 it was 4.47 µM (active); in the experiment on CP297 it was 15.1 µM (active); with CP305, 6.75 µM (active); with CP325, 13.5 µM (active); with CP335, 3.38 µM (active). The Potency in the experiment on DFO2036 is 2.82 µM (active); in the experiment on DIV14, 2.13 µM (active); in the experiment on DIV17, 1.69 µM (active); with DIV30, 6.75 µM (active); in the experiment with Dd2 it was 2.24 µM (active); in the experiment on ECU, 3.55 µM (active). The Potency is 6.31 µM (active) in the experiment on FAB9, 3.38 µM (active) in the experiment on GB4, 1.78 µM (active) with HB3 and 0.891 µM (active) in the experiment on ICS.

Take `OC(Cn1cncn1)(Cn1cncn1)c1ccc(F)cc1F`: the Potency result in the experiment with CP286, in the experiment on CP291, in the experiment on CP297, in the experiment on CP305, in the experiment on CP315 and in the experiment on CP325 was “inactive” throughout. In addition, the Potency result with CP329, in the experiment on CP335, in the experiment with DFO2036, with DIV17, in the experiment on DIV30 and in the experiment on Dd2 was “inactive” each time. Also, the Potency result in the experiment with ECU, in the experiment with FAB9, in the experiment with GB4, in the experiment with HB3, with ICS and with JCK was “inactive” throughout.

Consider `COc1cccc(N(C)C(=S)Oc2ccc3c(c2)CCCC3)n1`, for which the Potency result with CP269, with CP305, in the experiment on CP315, in the experiment with CP325, in the experiment with CP329 and in the experiment on DFO2036 was “inactive” each time. Besides, the Potency entry in the experiment with DIV17, in the experiment with Dd2, in the experiment on ECU, in the experiment with FAB9, in the experiment on GB4 and in the experiment on HB3 was “inactive” throughout. Besides, the Potency entry in the experiment with JCK was “inactive”.

For the origin of these results see PubChem BioAssay (NCATS).
